From PubChem
This is a sample that favours compounds with a hit; in the whole collection about 3.1% have one here.
Nrf2 block = blocks Nrf2 signaling; A549 ARE-Fluc reporter, luciferase luminescence, 18-24 h; Potency, µM (series often up to 46 µM), for the others: top-dose activity change, negative = inhibition, hits mostly inhibitors; 360,000 compounds, 2.1% hits; note: % is set by controls: 0 for no effect and ±100 for the full control effect; nearly all actives have a fitted effect of over 60% in size
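Quantitative HTS in A549 cells stably bearing an antioxidant response element-firefly luciferase construct. Inhibition of Nrf2-driven transcription was scored by luminescence after 18-24 h of compound exposure at 37 °C.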
Mito fusion yeast = mitochondrial division inhibition or fusion activation; S. cerevisiae fusion-defective mutant growth rescue, CellTiterGlo 48 h; Potency, µM (highest dose often 46.1 µM), for the others: at the highest dose growth rescue (activation), actives largely listed as activators; 320,000 compounds, 0.23% hits; note: % of control where 0% means no effect; nearly all actives have a fitted effect of over 45% in size
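Temperature-sensitive fusion-defective S. cerevisiae (e.g. fzo1-1, mgm1-5) were grown with compound in YPEG medium (3% ethanol, 3% glycerol) for 48 hours at 37C. Growth rescue was measured as viability by CellTiterGlo luminescence after 10 minutes at ambient.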
A549 viability = kills or reduces viability of A549 cells in Nrf2 counter-screen | A549 ARE-Fluc cells, CellTiter-Fluor viability, 18-24 h | AID 504648 | Potency, µM (doses to about 46 µM), inactives show top-dose activity change, negative = cytotoxicity, most hits filed as inhibitors | 390,000 compounds, 0.16% hits; note: % is set by controls: 0 for no effect and ±100 for the full control effect
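A549 ARE-Fluc cells in 5% FBS OPTI-MEM, 5000 cells/well, rested 2 h then exposed to compounds in concentration-response for 18-24 h at 37 °C. Viability by CellTiter-Fluor fluorescence (Ex 405/Em 525) after 30 min; luciferase luminescence (BugLite, 15 min, RT) read afterwards.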
TrxR1 substrate = substrates of rat thioredoxin reductase 1 | O89049 | purified TrxR1 substrate turnover, NADPH consumption readout | Potency, µM (highest dose often 114 µM), inactives show top-dose activity change, negative = substrate turnover | 390,000 compounds, 0.01% hits; note: % is set by controls: 0 for no effect and ±100 for the full control effect; nearly all actives have a fitted effect of over 50% in size
Target sequence (O89049 whole entry, looked up): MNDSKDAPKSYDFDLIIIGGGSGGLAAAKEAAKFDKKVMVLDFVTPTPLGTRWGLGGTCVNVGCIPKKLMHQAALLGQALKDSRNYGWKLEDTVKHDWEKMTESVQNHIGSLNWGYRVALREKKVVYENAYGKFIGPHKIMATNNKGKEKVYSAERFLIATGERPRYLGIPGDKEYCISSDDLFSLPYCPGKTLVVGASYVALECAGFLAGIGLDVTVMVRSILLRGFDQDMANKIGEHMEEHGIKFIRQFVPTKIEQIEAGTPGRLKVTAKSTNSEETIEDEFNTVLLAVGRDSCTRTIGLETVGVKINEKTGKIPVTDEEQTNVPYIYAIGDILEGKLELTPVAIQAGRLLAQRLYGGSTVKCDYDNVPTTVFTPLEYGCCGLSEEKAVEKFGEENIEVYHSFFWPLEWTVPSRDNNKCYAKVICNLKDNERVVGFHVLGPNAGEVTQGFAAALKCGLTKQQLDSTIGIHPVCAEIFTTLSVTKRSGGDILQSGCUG
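Rat TrxR1, dispensed at 90 nM, was prereduced with 400 uM NADPH (final) for 5 min at ~22 deg C, then incubated with compound 15 min before 400 uM selenite. A first-read NADPH fluorescence drop versus no-compound background flagged substrates.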
IDH1 R132H inh = human IDH1 R132H inhibition; O75874; IDH1-R132H enzyme, NADPH consumption, diaphorase/resazurin fluorescence; Potency, µM (titrated, usually from 76.6 µM), for inactives: at the highest dose activity change, negative = inhibition, actives largely listed as inhibitors; 390,000 compounds, 0.093% hits; note: % is set by controls: 0 for no effect and ±100 for the full control effect; nearly all actives have a fitted effect of over 65% in size
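IDH1-R132H (0.5 ug/mL) preincubated 30 min with compound, then NADPH (0.016 mM) and alpha-KG (2 mM) added; 80 min at RT, pH 7.5. Remaining NADPH coupled via diaphorase/resazurin to fluorescence (540/590 nm); concentration-response curves normalized to no-enzyme control.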
TrxR1 inh = blocks rat thioredoxin reductase 1. recombinant rTrxR1, NADPH fluorescence consumption, selenite substrate. Potency, µM (top dose mostly 114 µM), without a hit: at the top dose activity change, negative = inhibition, most hits filed as inhibitors. 390,000 compounds, 1% hits. AID 588453; note: % is set by controls: 0 for no effect and ±100 for the full control effect; nearly all actives have a fitted effect of over 65% in size
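Rat TrxR1 (90 nM in the dispensed reagent) was pre-reduced with 400 uM NADPH for 5 min at room temperature, then incubated with compound for 15 min. After 400 uM selenite was added, NADPH fluorescence (Ex 340/Em 450 nm) was followed for 8 min.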
The depositor's hits bear a star; ? = inconclusive; · = no result shown; [ ] = remark or other dose. Calls come from the whole dose curve; as a rule, active = well fitted curve in the direction sought with a large enough effect; inconclusive = small, poorly fitted or top-dose-only effect, or another doubt; inactive = no such curve, though single readings can be large; an effect the other way counts as inactive or inconclusive. Potency is the fitted concentration of half-maximal effect.

SMILES | Nrf2 block | Mito fusion yeast | A549 viability | TrxR1 substrate | IDH1 R132H inh | TrxR1 inh
CCOC(=O)CCS(=O)(=O)c1nc(-c2ccccc2)cc(C(F)(F)F)n1 | -20% | -26% | -21% | 6% | 7% | 16µM*
O=C1C=CC(=O)N1c1ccccc1N1C(=O)C=CC1=O | ? | · | ? | 4% | -8% | 0.32µM*
COc1ccc(/C=C/C(=O)N2CCC(C(N)=O)CC2)cc1S(=O)(=O)N1CCOCC1 | -2% | -7% | -1% | -11% | 0% | 17%[57.1 µM]
C=CCn1c(SCC(=O)Nc2sccc2C(N)=O)nc2sc(CC)cc2c1=O | 15µM* | -2% | ? | -5% | -2% | 5%
O=C1C[C@H]2C=CCc3cccc(c32)CN1Cc1ccc(Cl)cc1 | · | · | · | -3% | · | 15%
CCOc1ccc(C(=O)Nc2nnc(C(C)C)s2)cc1OCC | 8% | 0% | 0% | 4% | 3% | 2%
O=C1c2[nH]nc(-c3ccccc3O)c2C(c2ccc(Cl)cc2)N1CCc1ccccc1 (centres undefined) | ? | · | ? | 2% | -17% | 15%
O=C(COC(=O)CCN1C(=O)/C(=C\C=C\c2ccccc2)SC1=S)Nc1cc(F)ccc1F | 8.2µM* | -1% | ? | -1%[57.1 µM] | -2% | -18%[57.1 µM]
CCCCSc1nc(-c2ccc(OC)cc2)ccc1C#N | 24% | · | 23% | 36% | 10% | 40%
CCOC(=O)c1cnc2c(Cl)cc(Cl)cc2c1NCCCN1CCOCC1 | -17% | 2% | -7% | 5% | 5% | 16µM*
Cc1cccc(NC(=O)/C=C/c2ccc([N+](=O)[O-])s2)c1 | -6% | 3% | -27% | -9% | 5% | -7%
Cc1c(C(=O)O)c(O)cc2c1C(=O)c1c(O)c([C@@H]3O[C@H](CO)[C@@H](O)[C@H](O)[C@H]3O)c(O)c(O)c1C2=O | ? | · | 21µM* | -14% | -2% | -2%
CN(C(=O)c1ccc(NC(=O)Cc2ccc([N+](=O)[O-])cc2)cc1)C1CCCC1 | ? | · | 0% | -9% | 0% | 9%
Cc1ccccc1C(=O)Nc1ccc2nc(Nc3cccc(C(F)(F)F)c3)cc(C)c2c1 | 18µM* | · | ? | 7% | -3% | 30%
CCOc1ccccc1-c1c2cc(O)c(=O)cc-2oc2cc(O)c(O)cc12 | ? | -11% | 18µM* | -18% | 13µM* | ?
O=C(c1ccccc1)c1ccccc1N1C(=O)C=CC1=O | -22% | -3% | -5% | 13%[57.1 µM] | 6% | 2.2µM*
CC(NC(=O)c1cnn2c1NC(=C1CC1)C=C2C(F)F)c1ccncc1 (centres undefined) | · | · | · | 21% | · | 1%
O=C(Sc1ccc(Cl)cc1)c1ccccn1 | 29% | · | 1% | -3% | 0% | 1.1µM*
O=C(Nc1ccccc1C(=O)Nc1nnc(C(F)(F)F)s1)c1ccccc1 | ? | ? | 13µM* | -11%[57.1 µM] | 24% | 35%[57.1 µM]
Cc1c(C(=S)Nc2ccccc2)cnn1-c1ccc([N+](=O)[O-])cc1 | 23µM* | -1% | -3% | -5% | 2% | -18%
N#Cc1ccc(NC(=O)COc2ccccc2C(=O)Nc2ccccc2)cc1 | · | · | · | -9% | · | -20%
O=S(=O)(c1ccc2c(c1)OCCO2)N1CCN(S(=O)(=O)c2ccc(F)c(F)c2F)CC1 | 5% | · | -4% | · | · | ·
CCCN1C(=O)S/C(=C/c2ccc(N3CCOCC3)o2)C1=O | ? | -14% | -10% | -13% | -9% | 28µM*
CCN(CC)c1ccc(C(=O)NCc2ccc3c(c2)CCN3C(C)=O)cc1 | · | · | -6% | 2%[57.1 µM] | -3% | 15%[57.1 µM]
O=C(NCc1ccc(Cl)cc1)c1cnc(N2CCCCC2)c2ccccc12 | · | · | -1% | -2%[57.1 µM] | -10% | 25%[57.1 µM]
SMILES | Nrf2 block | Mito fusion yeast | A549 viability | TrxR1 substrate | IDH1 R132H inh | TrxR1 inh
CC1=Nc2ccccc2/C1=C(/C)c1c(C)[nH]c2ccccc12 | · | · | · | -3% | · | 1%
CCOC(=O)c1ccccc1NS(=O)(=O)c1ccc(C)cc1 | -30% | 7% | -15% | 0%[57.1 µM] | 10% | 31%[57.1 µM]
CCN1/C(=C/c2ccc3cc(C)ccc3[n+]2CC)Sc2cc(C)ccc21 | 4.6µM* | -6% | ? | 0% | 0% | 14%
Cc1ccccc1C(=O)NNC(=S)NC(=O)c1cccs1 | 15µM* | -15% | ? | -1% | -11% | -17%
CCS(=O)(=O)c1ncc(Cl)c(C(=O)N2CCN(c3ccc(OC)cc3)CC2)n1 | 21µM* | · | ? | 6% | · | 3.2µM*
COc1ccc(-c2nn(-c3ccccc3)cc2C(=O)NC(=S)NNC(=O)c2ccncc2)cc1 | 21µM* | 12% | -15% | -2% | -6% | -7%
COc1ccc(CCN2CC(C(=O)N(C)Cc3ccc(C)o3)CCC2=O)cc1 (centres undefined) | ? | -6% | 1% | 1% | -6% | 50µM*
CCOc1ccc(OCC)c(S(=O)(=O)n2cc(C)nc2CC)c1 | 22% | 7% | 9% | -2% | -3% | 11%
CCOC(=O)c1c(-c2ccccc2)csc1NC(=O)c1cc(-c2ccc(Cl)cc2)on1 | 1% | · | 1% | 4% | -8% | 25%
CCNc1ccc(Br)cc(C(=O)/C=C/c2ccc(Cl)cc2)c1=O | ? | 13µM* | ? | -18% | 7% | 35µM*
COc1ccccc1NC(=O)c1ccc(S(=O)(=O)N2CCC(C)CC2)cc1 | 8.2µM* | -1% | 0% | -5%[57.1 µM] | -3% | 11%
CC(C)CN(C(=O)COC(=O)C12CC3CC(CC(C3)C1)C2)c1c(N)n(Cc2ccccc2)c(=O)[nH]c1=O | 26µM* | -4% | ? | 2%[57.1 µM] | 1% | 10%[57.1 µM]
COc1ccc(OC)c(-n2nnnc2SCC(=O)Nc2ccc(C(=O)N3CCCCC3)cc2)c1 | 18µM* | 1% | -13% | -4% | 0% | 11%
COc1ccc(Br)cc1CN(C)C(=O)CNC(=O)c1ccc2ccccc2c1 | 18µM* | -9% | ? | 4%[57.1 µM] | -1% | 20%[57.1 µM]
CC(=O)SC1CC(=O)N(c2c(C)cccc2C)C1=O (centres undefined) | ? | -4% | 2% | 4% | 2% | -23%
CC(C)C(=O)Nc1ccc(C(=O)N/N=C/c2cc(Br)cc(Br)c2O)cc1 | ? | 10% | ? | 4%[57.1 µM] | 0% | 10%[57.1 µM]
CC1CCCN(S(=O)(=O)c2ccc(C(=O)Nc3nnc(-c4ccccc4Cl)o3)cc2)C1 (centres undefined) | ? | 21% | -4% | 1% | -3% | 7%[57.1 µM]
CC(C)CNc1ncnc2c1sc1nc(N3CCOCC3)c3c(c12)CC(C)(C)OC3 | 4% | 6% | 1% | 3% | 0% | -10%
COc1ccc(OC)c(-c2csc(NC(=O)Cc3ccc(F)cc3)n2)c1 | ? | -13% | -2% | -4% | -26% | 2%
Cc1nc(CNC(=O)CC2C(=O)NCCN2Cc2ccoc2)nc2c1CCCC2 (centres undefined) | 2% | -5% | -3% | 5% | 0% | 50µM*
CC(=O)N(c1ccccc1)C1CCCC1 | -2% | -12% | -2% | -14% | 6% | -18%
